GALK inhibitor = galactokinase (human) inhibition; P51570; Purified GALK, Kinase-Glo residual ATP luminescence; Potency, µM (titrated, usually from 57.5 µM), hits mostly inhibitors; hit rate 0.007% among 270,000
Target sequence (P51570 whole entry, looked up): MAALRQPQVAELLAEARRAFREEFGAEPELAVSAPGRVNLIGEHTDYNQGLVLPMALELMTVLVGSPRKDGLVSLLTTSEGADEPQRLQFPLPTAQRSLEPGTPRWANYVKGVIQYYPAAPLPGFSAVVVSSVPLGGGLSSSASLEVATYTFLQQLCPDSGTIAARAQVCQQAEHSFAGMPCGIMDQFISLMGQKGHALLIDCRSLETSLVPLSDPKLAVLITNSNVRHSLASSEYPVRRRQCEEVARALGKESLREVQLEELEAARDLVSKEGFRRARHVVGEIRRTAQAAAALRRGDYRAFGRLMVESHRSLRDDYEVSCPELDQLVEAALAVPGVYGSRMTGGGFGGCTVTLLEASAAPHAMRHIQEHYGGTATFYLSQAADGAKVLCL
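5 nM enzyme, 35 uM ATP, 100 uM galactose, 20 mM HEPES pH8.0, 5 mM MgCl2; 1 h RT; residual ATP by Kinase-Glo Plus luminescence, qHTS format.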
Giardia killer = kills Giardia lamblia | Giardia lamblia trophozoite viability | activity change, % at 7.66 µM, hits read low | hit rate 0.15% among 340,000 | AID 540267; in the data active = activity change below about -80%; inconclusive = between about -30% and that limit;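 note: parasites exposed to compound for two days anaerobically before the ATP read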
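Viability, read as ATP luminescence: trophozoites at 100 cells/well, compound added, 48 hrs anaerobic at 37 deg C, then 15-30 min room-temperature development before reading.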
TrxR1 substrate = rat thioredoxin reductase 1 substrate activity; O89049; Potency, µM (highest dose often 114 µM); purified TrxR1 substrate turnover, NADPH consumption readout; hit rate 0.01% among 390,000; note: nearly all actives have a fitted effect of over 50% in size
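Rat TrxR1, dispensed at 90 nM, was prereduced with 400 uM NADPH (final) for 5 min at ~22 deg C, then incubated with compound 15 min before 400 uM selenite. A first-read NADPH fluorescence drop versus no-compound background flagged substrates.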
Pin1 inhibitor = human Pin1 inhibition; Q13526; hit rate 0.009% among 390,000; Potency, µM (doses to about 115 µM), hits mostly inhibitors; Pin1 FP peptide displacement, HiFluor488, 10 min; AID 504891; active = well fitted inhibition curve with a large enough effect in the polarisation, with a control signal flat, not every such curve was filed as active; inconclusive = small, poorly fitted or top-dose-only effect, or effect the other way, or a change in a side signal; inactive = no such curve, though single readings can be large or run the other way; the % refers to the polarisation
Target sequence (Q13526 whole entry, looked up): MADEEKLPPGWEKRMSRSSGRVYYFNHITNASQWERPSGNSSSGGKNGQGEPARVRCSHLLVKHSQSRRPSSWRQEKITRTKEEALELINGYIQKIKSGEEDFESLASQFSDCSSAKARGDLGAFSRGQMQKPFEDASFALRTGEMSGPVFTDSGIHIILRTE
GCN5L2 inh-1 = blocks human GCN5L2 histone acetyltransferase; Q92830; GCN5L2 HAT assay, ThioGlo1 CoA-SH fluorescence; Potency, µM (highest dose often 58.9 µM), actives largely listed as inhibitors; hit rate 0.21% among 390,000
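qHTS, 1536-well. 20nM enzyme, pH 7.5 HEPES/EDTA/Tween-20 buffer; 15 min compound preinc., RT. Start: 75uM H3(1-25), 70uM AcCoA, 50uM ThioGlo1. Read Ex340/Em540 at t=0 (autofluorescence flag) and t=20 min.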
TrxR1 inh = blocks rat thioredoxin reductase 1; O89049; Potency, µM (series often up to 114 µM), usual class: inhibitors; hit rate 1% among 390,000; recombinant rTrxR1, NADPH fluorescence consumption, selenite substrate; note: nearly all actives have a fitted effect of over 65% in size
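Rat TrxR1 (90 nM in the dispensed reagent) was pre-reduced with 400 uM NADPH for 5 min at room temperature, then incubated with compound for 15 min. After 400 uM selenite was added, NADPH fluorescence (Ex 340/Em 450 nm) was followed for 8 min.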
GCN5L2 inh-2 = human KAT2A HAT inhibition, hit confirmation | GCN5L2 HAT, ThioGlo1 CoA fluorescence, 20 min | AID 588347 | Potency, µM, actives largely listed as inhibitors | shares compounds with GCN5L2 inh-1 | hit rate 70% among 140
A number is an active result; n = inactive; u = inconclusive; x = no result shown; [ ] = another dose, or the depositor's remark. Only some compounds are listed: those with a hit (about 1.3% of all), similar ones and a draw of the others. Unless noted, calls come from the whole dose curve; as a rule, active = well fitted curve in the direction sought with a large enough effect; inconclusive = small, poorly fitted or top-dose-only effect, or another doubt; inactive = no such curve, though single readings can be large; an effect the other way counts as inactive or inconclusive.

SMILES | GALK inhibitor | Giardia killer | TrxR1 substrate | Pin1 inhibitor | GCN5L2 inh-1 | TrxR1 inh | GCN5L2 inh-2
COc1cc(-c2ccc3ncnc(N(C)Cc4csc(C)n4)c3c2)cc(OC)c1OC | x | x | x | n | x | x | x
COc1ccc(S(=O)(=O)N2CCN(C(=O)c3cc4c(s3)CCC4)CC2)cc1 | x | n | n | x | 16µM | n | 18
O=C(c1ccccc1O)N1CCOCC1 | n | n | n | n | n | n | x
COc1cccc(/C=C/C(=O)OCC(=O)Nc2ccc(Cl)c(S(=O)(=O)N(C)C)c2)c1 | n | n | n | n | n | n | x
CCSc1ccccc1C(=O)Nc1ccc(S(=O)(=O)NC(C)=O)cc1 | n | n | n | n | 18µM | n | u
O=C(COC(=O)c1ccccc1)Nc1ncc([N+](=O)[O-])s1 | x | u | n | x | u | n | 4.6
CCOc1ccc(CCNC(=O)C2CCCN(S(=O)(=O)N(C)c3ccc(F)cc3)C2)cc1 (stereo not given) | x | x | n | n | n | n | x
Cc1ccc(S(=O)(=O)/N=C2/C=C(Sc3ncn[nH]3)C(=O)c3ccccc32)cc1 | n | n | 10µM | x | 22µM | u | 1.3
CC1CCN(S(=O)(=O)c2ccc3ncn(CC(=O)Nc4ccccc4C(F)(F)F)c(=O)c3c2)CC1 | x | x | n | n | n | n | x
O=C(CCn1cccn1)NCc1ccc(Cl)cc1 | x | x | n | n | n | n | x
COc1cc(/C=C2\CCc3c2nc2ccccc2c3C(=O)O)cc(OC)c1OC | n | u | n | u | 13µM | n | 20
Cc1cc(N)ccc1-n1c(C)ccc1C | n | u | n | n | n | u | x
CC(=O)n1cc(C(C[N+](=O)[O-])SCCN)c2ccccc21 (stereo not given) | x | n | n | n | 25µM | u | 36
CCS(=O)(=O)C1=NN2C(=N)/C(=C\c3ccc(OS(=O)(=O)c4ccccc4)cc3)C(=O)N=C2S1 | u | n | n | u | 14µM | u | 10
O=C(O)c1ccc(-n2cccc2/C=C2/NC(=O)N(c3cccc(Cl)c3)C2=O)cc1 | n | n | n | x | u | u | u
Cc1ccc(S(=O)(=O)NC(C(=O)Oc2ccc3c(C(F)(F)F)cc(=O)oc3c2)c2ccccc2)cc1 (stereo not given) | n | n | n | n | u | n | u
N#C/C(=C\c1cccs1)C(=O)c1ccccc1Cl | n | n | n | n | u | 13µM | u
O=C(Nc1ccc(NC(=O)c2ccco2)c(Cl)c1)c1ccccc1 | n | n | n | n | n | n | x
O=C(Cc1ccc(Cl)cc1Cl)Nc1cccc(S(=O)(=O)Nc2ccccc2F)c1 | n | n | n | n | u | n | u
CCSc1ncc(Cl)c(C(=O)Nc2ccccc2OC)n1 | n | n | n | n | n | n | x
CCOC(=O)C1CCCN(C(=O)c2ccc3nc(-c4cccc(OC)c4)oc3c2)C1 (stereo not given) | n | n | n | n | n | n | x
COC(=O)c1sccc1NC(=O)CC1C(=O)NCCN1C(=O)c1c(F)cccc1Cl (stereo not given) | n | n | n | n | u | n | u
CC(OC(=O)c1ccncc1)C(=O)Nc1cccc([N+](=O)[O-])c1 (stereo not given) | n | n | n | n | n | n | x
Cc1ccc(S(=O)(=O)Oc2ccc(/C=C3/C(=N)N4C(=NC3=O)SN=C4S(C)(=O)=O)cc2)cc1 | u | n | n | u | u | n | 10
COc1cc(CCc2ccccc2)c(C(=O)O)c(O)c1C/C=C(/C)CCC=C(C)C | x | n | n | u | 14µM | n | 11
SMILES | GALK inhibitor | Giardia killer | TrxR1 substrate | Pin1 inhibitor | GCN5L2 inh-1 | TrxR1 inh | GCN5L2 inh-2
CNC(=O)NC(=O)C(C)OC(=O)c1c2c(nc3ccccc13)/C(=C/c1cccs1)CC2 (stereo not given) | n | n | n | u | 14µM | n | u
COc1cc(F)c(S(=O)(=O)N2CCCN(S(=O)(=O)c3ccc(NC(C)=O)cc3)CC2)c(F)c1 | x | x | x | n | x | x | x
Cc1csc(Sc2ccc(C(=O)OCC(=O)Nc3ccc(OC(F)(F)F)cc3)cc2[N+](=O)[O-])n1 | n | n | n | n | n | n | x
CC(=O)CCc1oc2ccc(C)cc2c1-c1ccc(C)o1 | n | n | n | n | n | u | x
CCN(Cc1ccc(OC)c(F)c1)C(=O)C1CCCO1 (stereo not given) | n | n | n | n | n | n | x
CCc1ccc(-n2cccc2/C=C2/C(=N)N3C(=NC2=O)SN=C3S(C)(=O)=O)cc1 | n | n | n | u | 20µM | n | u
Cc1oc(-c2ccc(Cl)cc2)nc1CS(=O)CC(=O)NCc1ccccc1 (stereo not given) | n | n | n | n | n | u | x
CCOc1cc(/C=C2\CCCc3c2nc2ccccc2c3C(=O)O)ccc1OC | n | n | n | u | 25µM | 79µM | u
CC(=O)N1c2ccccc2C2(O)N=C(C)SC12 (stereo not given) | n | n | n | n | 7.9µM | n | 9.1
Cc1ccc2c(c1C)NC(C(=O)O)C1CC=CC21 (stereo not given) | n | n | n | 7.6µM | 22µM | 2.5µM | 14
O=C(/C=C/c1ccccc1)Nc1cccc(S(=O)(=O)Nc2ccccc2F)c1 | n | n | n | n | u | n | u
CCN(CC)C(=O)COC(=O)c1cc(-c2ccco2)nc2ccccc12 | n | n | n | u | u | u | 32
CCOC(=O)c1cc(C(C)=O)c(=O)[nH]c1C | n | n | n | n | n | n | x
Cc1cccn2c(CNCCc3ccco3)c(C(=O)N3CCOCC3)nc12 | n | n | n | n | u | n | x
O=C(Nc1cccc(S(=O)(=O)Nc2ccccc2F)c1)c1ccc2ccccc2n1 | n | n | n | n | u | n | x
O=C(COc1ccccc1Cl)NCC1(N2CCOCC2)CCCCC1 | x | x | n | n | n | n | x
Cc1cc(Br)cc2c1N(Cc1ccccc1OC(C)C)C(=O)C2=O | x | x | n | n | u | n | x
COc1cc2c(cc1OC)n(Cc1cccc(C(F)(F)F)c1)c(=O)n1nc(-c3ccccc3)nc21 | x | x | n | n | n | n | x
Cc1nc(SCC(=O)c2ccc(F)cc2)n[nH]1 | n | n | n[0.457 µM] | n | 22µM | n | u
CSS(=O)(=O)c1cccc2cccnc12 | n | n | n | n | 8.9µM | n | 5.8
COCCCn1c(=S)[nH]c2ccc(N3CCOCC3)cc2c1=O | n | n | n | n | u | n | 32
COC(=O)C(NS(=O)(=O)c1ccc(C)cc1)c1ccccc1 (stereo not given) | n | n | n | n | n | n | x

Assay outcomes from PubChem.
